Measured values as given in PubChem BioAssay AID2283097 (EPA ToxCast).
Inconclusive results are not listed. Active and inactive are the calls of the source. Rule for the calls: active = hit-call score of the fitted dose curve at least 0.9, where 1 is the maximum; inconclusive = response in the unintended direction; inactive = score below 0.9.

Target: human CYP1B1, CYP1B1 (gene 1545) (UniProt Q16678)
Test: NVS_ADME_hCYP1B1: NovaScreen (NVS) CYP450-related Enzyme Activity (ADME) Assay for human CYP1B1
Protocol: NVS_ADME_hCYP1B1 is a biochemical, single-readout assay that uses extracted gene-proteins in a cell-free assay. Measurements were taken 1 hour after chemical dosing in a 96-well plate.NVS_ADME_hCYP1B1 is one of one assay component(s) measured or calculated from the NVS_ADME_hCYP1B1 assay. It is designed to make measurements of enzyme activity, a form of enzyme reporter, as detected with fluorescence intensity signals by Fluorescence technology.Data from the assay component NVS_ADME_hCYP1B1 was analyzed into 1 assay endpoint. This assay endpoint, NVS_ADME_hCYP1B1, was analyzed in the positive analysis fitting direction relative to Acetonitrile as the negative control and baseline of activity. Using a type of enzyme reporter, loss-of-signal activity can be used to understand changes in the enzymatic activity as they relate to the gene CYP1B1. Furthermore, this assay endpoint can be referred to as a primary readout, because this assay has produced multiple assay endpoints where this one serves a enzymatic activity function. To generalize the intended target to other relatable targets, this assay endpoint is annotated to the cyp intended target family, where the subfamily is xenobiotic metabolism.
Binding assays used specific radioligands (tritiated, iodinated) with non-radioactive competitive displacement ligands in agonist or antagonist protocols (as indicated) and various reference compounds and inhibitors to titrate specific binding to receptors and transporters. Most enzyme assays (CYPs, kinases, phosphatases, proteases, HDACs) used recombinant protein and specific substrates (fluorescence mostly, some colorimetric and radioactive) and inhibitors, followed by a biochemical separation of substrate and product. All assays for the biochemical HTS were initially run in duplicate at a single concentration (10 uM for CYP450 assays and 25 uM for all others). Assay-chemical combinations meeting a pre-defined threshold (e.g., 30% inhibition and other criteria defined below) were then run in singleton concentration-response format with maximum concentration of 20 uM for CYPs and 50 uM for all others. Each assay was run with positive and negative controls, and concurrent controls on every plate. The follow-up (secondary) screen tested active chemical-pairs in concentration series, as well as a few additional assays not tested in the primary screen, some selected negative inactives, and several cases re-run in the concentration series for confirmatory purposes.

Sequence of human CYP1B1, CYP1B1 (gene 1545) (Q16678 whole entry, looked up): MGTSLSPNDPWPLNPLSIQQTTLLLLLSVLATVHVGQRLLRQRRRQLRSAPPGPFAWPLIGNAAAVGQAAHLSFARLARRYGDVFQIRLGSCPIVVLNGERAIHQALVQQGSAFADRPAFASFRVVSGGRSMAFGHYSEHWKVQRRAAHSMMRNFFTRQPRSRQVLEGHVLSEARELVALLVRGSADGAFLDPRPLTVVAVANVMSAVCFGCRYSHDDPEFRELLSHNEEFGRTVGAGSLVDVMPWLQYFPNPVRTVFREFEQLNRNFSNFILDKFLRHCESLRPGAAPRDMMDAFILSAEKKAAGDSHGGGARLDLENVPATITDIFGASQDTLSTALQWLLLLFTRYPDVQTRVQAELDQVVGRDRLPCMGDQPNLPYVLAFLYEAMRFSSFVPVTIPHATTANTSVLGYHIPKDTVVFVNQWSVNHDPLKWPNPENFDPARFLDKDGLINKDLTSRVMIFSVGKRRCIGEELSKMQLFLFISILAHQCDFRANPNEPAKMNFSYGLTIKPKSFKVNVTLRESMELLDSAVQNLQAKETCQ

COP(=S)(OC)SCn1nnc2ccccc2c1=O
AC50: 498 nM (active)

Cc1ccc(-c2c(Cl)nc(C#N)n2S(=O)(=O)N(C)C)cc1
outcome: inactive

CCCN(CCOc1c(Cl)cc(Cl)cc1Cl)C(=O)n1ccnc1
outcome: inactive

Cc1ccn2nc(S(=O)(=O)Nc3c(F)cccc3F)nc2n1
outcome: inactive
